Bioassay records: PubChem BioAssay, National Center for Advancing Translational Sciences (NCATS)
hNpr1 antagonist – Natriuretic polypeptide receptor (hNpr1) antagonism - Primary qHTS | 76,000 tested, 1.6% active | HEK293 hNpr1 GloSensor cGMP, ANP-stimulated luminescence | Atrial natriuretic peptide receptor 1 (Homo sapiens), P16066 | Potency, µM (top dose mostly 46.3 µM), hits mostly inhibitors | AID 1347048, 2019; calls by dose curve; further: nearly all actives have a fitted effect of over 60% in size
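Compound pre-incubated 30 min at room temperature on GloSensor-loaded HEK293 cells stably carrying hNpr1 and the pGS-40F cGMP biosensor. Stimulation uses hNppA at 0.1 nM final; luminescence is taken at baseline and 20 min post-agonist.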
3T3 cytotox – Cytotoxic Profiling in NIH 3T3 Cell Line of Diverse Libraries Using Quantitative High-Throughput Screening | NIH 3T3 viability, CellTiter-Glo ATP luminescence, 48-72 h | Potency, µM (top dose mostly 96.7 µM), actives largely listed as inhibitors | 94,000 tested, 4.3% active; further: nearly all actives have a fitted effect of over 55% in size
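Cytotoxicity is measured as loss of cellular ATP: NIH 3T3 cells (400/well) are exposed to compound for 48 or 72 hr at 37 °C, then CellTiter-Glo luminescence is imaged after 10 min at room temperature.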
GPT2 inhibitor – Primary qHTS assay for inhibitors of Glutamate pyruvate transaminase 2 (GPT2). Alanine aminotransferase 2 (Homo sapiens), Q8TD30. Recombinant GPT2, coupled pyruvate oxidase/HRP Amplex Red fluorescence. Potency, µM (series often up to 57.7 µM), actives largely listed as inhibitors. 100,000 tested, 0.25% active. AID 1671188, 2021; further: nearly all actives have a fitted effect of over 60% in size
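Inhibition is scored from Amplex Red fluorescence generated when pyruvate oxidase and HRP act on pyruvate released by GPT2. Reactions contain 10ng/uL enzyme, 250uM a-KG and 2mM L-alanine and run 30 min at room temperature.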
FLuc inh – Firefly luciferase inhibition profiling of diverse chemical library using quantitative high-throughput screening; Luciferin 4-monooxygenase (Photinus pyralis), P08659; AID 1347043, 2019; purified P. pyralis luciferase, luminescence, biochemical; 76,000 tested, 2.5% active; Potency, µM (highest dose often 115 µM), usual class: inhibitors; further: nearly all actives have a fitted effect of over 65% in size
Target sequence (P08659 whole entry, looked up): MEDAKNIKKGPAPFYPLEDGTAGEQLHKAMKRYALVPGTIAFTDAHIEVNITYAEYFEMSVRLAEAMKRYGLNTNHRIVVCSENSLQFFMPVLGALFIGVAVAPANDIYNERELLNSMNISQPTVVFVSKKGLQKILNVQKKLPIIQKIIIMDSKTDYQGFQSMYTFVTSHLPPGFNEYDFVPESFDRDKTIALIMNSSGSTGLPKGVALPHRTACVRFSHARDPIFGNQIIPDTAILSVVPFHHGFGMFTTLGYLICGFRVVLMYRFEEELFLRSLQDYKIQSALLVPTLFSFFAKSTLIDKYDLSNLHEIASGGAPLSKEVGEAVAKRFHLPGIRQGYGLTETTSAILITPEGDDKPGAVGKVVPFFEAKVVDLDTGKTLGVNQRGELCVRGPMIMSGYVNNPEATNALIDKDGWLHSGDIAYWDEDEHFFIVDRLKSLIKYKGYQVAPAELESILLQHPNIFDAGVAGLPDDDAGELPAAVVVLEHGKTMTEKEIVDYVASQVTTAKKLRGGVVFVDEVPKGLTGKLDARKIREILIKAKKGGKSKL
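Purified 10nM P. pyralis luciferase with 10uM D-luciferin and 10uM ATP in 50mM Tris acetate pH 7.5, 10mM Mg acetate, 0.01% Tween-20, 0.05% BSA. qHTS titration; luminescence read by CCD imager.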
HEK293 tox – Cytotoxic Profiling in HEK 293 Cell Line of Diverse Libraries Using Quantitative High-Throughput Screening; HEK 293 viability, ATP luminescence (CellTiter-Glo), 48-72 h; 94,000 tested, 6.6% active; Potency, µM (doses to about 115 µM), actives largely listed as inhibitors; AID 1345083, 2018; further: nearly all actives have a fitted effect of over 60% in size
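HEK 293 cells at 250 cells/well were exposed to compounds by pintool transfer for 48 or 72 hr at 37 degree Celsius, 5% CO2. Viability was read as ATP-coupled luminescence with CellTiter-Glo after 10 min at room temperature.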
A number is an active result. A selection: hits, their analogues and other compounds. The true share with any hit is near 10%. Unless noted, the call rests on the fitted dose curve; in most records, active means well fitted curve in the direction sought with a large enough effect; inconclusive means small, poorly fitted or top-dose-only effect, or another doubt; inactive means no such curve, though single readings can be large; an effect the other way counts as inactive or inconclusive.

What do the screens show for `O=C(NCc1ccccc1)[C@H]1CN2CC[C@H]1C[C@@H]2Cn1cc(-c2ccccn2)nn1`?
hNpr1 antagonist: inactive; 3T3 cytotox: inactive; GPT2 inhibitor: inactive; FLuc inh: inactive; HEK293 tox: inactive

What do the screens show for `Cc1nc(-c2ccc(N(C)C)cc2)cc([C@H]2CN3CC[C@H]2C[C@@H]3CNC(=O)NC(C)C)n1`?
hNpr1 antagonist: inactive; 3T3 cytotox: 89.1µM; GPT2 inhibitor: inactive; FLuc inh: inactive; HEK293 tox: inconclusive

What do the screens show for `CN(C)c1ccc(C(=O)NC[C@H]2C[C@@H]3CCN2C[C@@H]3c2cc(C3CCCCC3)nn2C)cc1`?
hNpr1 antagonist: inactive; 3T3 cytotox: inconclusive; GPT2 inhibitor: inactive; FLuc inh: inactive; HEK293 tox: inconclusive

Results for Cc1cc(C(=O)N2[C@H]3CC[C@@H]2c2cnc(-c4ccccc4)nc2C3)n[nH]1 ?
3T3 cytotox: inactive; GPT2 inhibitor: inactive; HEK293 tox: inconclusive

Results for CC(=O)NC[C@H]1C[C@@H]2CCN1C[C@@H]2c1cc(-c2ccccc2)nc(C)n1 ?
hNpr1 antagonist: inactive; 3T3 cytotox: inconclusive; GPT2 inhibitor: inactive; FLuc inh: inactive; HEK293 tox: inactive

How did CC(C)CCN1CCCC2(CC(c3cccnc3)=NO2)C1 (configuration not stated) do in these assays?
3T3 cytotox: inactive; GPT2 inhibitor: inactive; HEK293 tox: inactive

What do the screens show for `Cn1cc(-c2cnc3[nH]cc(CC(=O)N4CCN(Cc5ccccc5)CC4)c3c2)cn1`?
hNpr1 antagonist: inactive; 3T3 cytotox: 40µM; GPT2 inhibitor: inactive; FLuc inh: inconclusive; HEK293 tox: inconclusive

How did CN1CCN(C(=O)Cc2c[nH]c3ncc(-c4ccc5c(c4)OCO5)cc23)CC1 do in these assays?
hNpr1 antagonist: inactive; 3T3 cytotox: inconclusive; GPT2 inhibitor: inactive; FLuc inh: 22µM; HEK293 tox: inconclusive

How did COc1ccc(C(=O)NC[C@H]2C[C@@H]3CCN2C[C@@H]3c2cc(-c3ccc4ccccc4c3)nn2C)cc1 do in these assays?
hNpr1 antagonist: inactive; 3T3 cytotox: inconclusive; GPT2 inhibitor: inactive; FLuc inh: inactive; HEK293 tox: 17.8µM

Results for CN1CCN(C(=O)Cc2c[nH]c3ncc(-c4ccc(Cl)cc4)cc23)CC1 ?
hNpr1 antagonist: inactive; 3T3 cytotox: 28µM; GPT2 inhibitor: inactive; FLuc inh: 22µM; HEK293 tox: 100µM

What do the screens show for `Cn1nc(C2CCCCC2)cc1[C@H]1CN2CC[C@H]1C[C@@H]2CNC(=O)c1cccs1`?
hNpr1 antagonist: inactive; 3T3 cytotox: inconclusive; GPT2 inhibitor: inactive; FLuc inh: inactive; HEK293 tox: 100µM

How did Cc1nc(-c2ccc(N(C)C)cc2)cc([C@H]2CN3CC[C@H]2C[C@@H]3COC(=O)Nc2ccccc2)n1 do in these assays?
hNpr1 antagonist: inactive; 3T3 cytotox: 3.98µM; GPT2 inhibitor: inactive; FLuc inh: inactive; HEK293 tox: inconclusive

Results for O=C1NCCCCCCN(Cc2ccncc2)[C@@H]2CN(C(=O)COc3ccc(F)cc3)CC[C@@H]12 ?
hNpr1 antagonist: inactive; 3T3 cytotox: 35µM; GPT2 inhibitor: inactive; FLuc inh: inactive; HEK293 tox: inactive

What do the screens show for `CCCNC(=O)OC[C@H]1C[C@@H]2CCN1C[C@@H]2c1cc(-c2ccc(F)cc2)nc(C)n1`?
hNpr1 antagonist: inactive; 3T3 cytotox: inconclusive; GPT2 inhibitor: inactive; FLuc inh: inactive; HEK293 tox: inconclusive

How did Cn1nc(-c2ccc3ccccc3c2)cc1[C@H]1CN2CC[C@H]1C[C@@H]2COC(=O)Nc1cccc(C(F)(F)F)c1 do in these assays?
hNpr1 antagonist: inactive; 3T3 cytotox: inconclusive; GPT2 inhibitor: inactive; FLuc inh: inactive; HEK293 tox: 79µM

What do the screens show for `Cc1ccsc1C(=O)N1CCC2(CC1)NCc1ccccc1-n1ccnc12`?
hNpr1 antagonist: inactive; 3T3 cytotox: 28µM; GPT2 inhibitor: inactive; FLuc inh: inactive; HEK293 tox: inactive

What do the screens show for `COc1ccc(-c2cc([C@H]3CN4CC[C@H]3C[C@@H]4CNC(=O)c3ccc(N(C)C)cc3)n(C)n2)cc1`?
hNpr1 antagonist: inactive; 3T3 cytotox: inconclusive; GPT2 inhibitor: inactive; FLuc inh: inactive; HEK293 tox: 22.4µM

How did OCC1CN2CCCCC2CN1 (configuration not stated) do in these assays?
3T3 cytotox: inactive; GPT2 inhibitor: inactive; HEK293 tox: inactive

Results for COc1ccc(-c2cc([C@H]3CN4CC[C@H]3C[C@@H]4CNC(=O)c3cccs3)n(C)n2)cc1OC ?
hNpr1 antagonist: inactive; 3T3 cytotox: inconclusive; GPT2 inhibitor: inactive; FLuc inh: inactive; HEK293 tox: inconclusive

What do the screens show for `CN(C[C@H]1CN2CC[C@H]1C[C@@H]2CNC(=S)NCc1ccco1)c1ccccc1`?
hNpr1 antagonist: inactive; 3T3 cytotox: 28.2µM; GPT2 inhibitor: inactive; FLuc inh: inactive; HEK293 tox: 39.8µM

How did O=C(NC[C@H]1C[C@@H]2CCN1C[C@@H]2CN1CCC(Cc2ccccc2)CC1)c1ccccc1 do in these assays?
hNpr1 antagonist: inactive; 3T3 cytotox: 25.1µM; GPT2 inhibitor: inactive; FLuc inh: inactive; HEK293 tox: 25.1µM

Results for O=C(C1CC1)N1[C@H]2CC[C@@H]1c1cnc(-c3ccc(F)cc3)nc1C2 ?
hNpr1 antagonist: inconclusive; 3T3 cytotox: inconclusive; GPT2 inhibitor: inactive; FLuc inh: inconclusive; HEK293 tox: inconclusive

What do the screens show for `CCCNC(=O)OC[C@H]1C[C@@H]2CCN1C[C@@H]2c1cc(-c2ccc3ccccc3c2)nn1C`?
hNpr1 antagonist: inactive; 3T3 cytotox: 32µM; GPT2 inhibitor: inactive; FLuc inh: inactive; HEK293 tox: 63µM

How did Cc1cc(C(=O)N2[C@H]3CC[C@@H]2c2cnc(-c4ccc(F)cc4)nc2C3)nn1C do in these assays?
hNpr1 antagonist: inconclusive; 3T3 cytotox: inconclusive; GPT2 inhibitor: inactive; FLuc inh: inactive; HEK293 tox: inconclusive

Results for CC[C@H]1CN2CC[C@H]1C[C@@H]2CNCc1ccc(-c2ccccc2)cc1 ?
hNpr1 antagonist: inactive; 3T3 cytotox: 28µM; GPT2 inhibitor: inactive; FLuc inh: inactive; HEK293 tox: 25µM

What do the screens show for `CN(C)c1ccc(C(=O)NC[C@H]2C[C@@H]3CCN2C[C@@H]3CN(C)c2ccccc2)cc1`?
hNpr1 antagonist: inactive; 3T3 cytotox: inconclusive; GPT2 inhibitor: inactive; FLuc inh: inactive; HEK293 tox: inconclusive

What do the screens show for `CC(C)NC(=O)OC[C@H]1C[C@@H]2CCN1C[C@@H]2c1cc(-c2ccc(F)cc2)nn1C`?
hNpr1 antagonist: inactive; 3T3 cytotox: inconclusive; GPT2 inhibitor: inactive; FLuc inh: inactive; HEK293 tox: 112µM

Results for Cn1nc(-c2ccc3ccccc3c2)cc1[C@H]1CN2CC[C@H]1C[C@@H]2CNC(=O)c1cccs1 ?
hNpr1 antagonist: inactive; 3T3 cytotox: 25.1µM; GPT2 inhibitor: inactive; FLuc inh: inconclusive; HEK293 tox: 20µM

Results for O=C(NC1CCCCC1)[C@H]1CN2CC[C@H]1C[C@@H]2Cn1cc(CCO)nn1 ?
hNpr1 antagonist: inactive; 3T3 cytotox: inactive; GPT2 inhibitor: inactive; FLuc inh: inactive; HEK293 tox: inactive
